Test results taken from PubChem BioAssay AID488890 (Southern Research Specialized Biocontainment Screening …, 2010).
Out of some 320,000 compounds screened, about 1,300 (0.41%) were called active. Inconclusive results (about 3%) are left out. The rule behind the calls is not given here. Only a sample is shown. Results with a measured potency or affinity are listed apart.

test: growth inhibition of non-replicating M. tuberculosis (AID 488890); details: Mycobacterium tuberculosis non-replicating, at 25 µM, stronger effect = higher value;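 note: plate controls were DMSO cells for no effect and high antibiotic wells for full effect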

| SMILES | inhibition [%] |
| --- | --- |
| CSc1ccc(-c2sc(Nc3ccccc3)n[n+]2-c2ccc(F)cc2)cc1 | 20.5 |
| CN(C)c1ccc(-c2sc(Nc3ccccc3)n[n+]2-c2ccc(F)cc2)cc1 | 60.9 |
| Cc1cc(C(=O)NCCC2=CCCCC2)c(C)o1 | 15.7 |
| O=C(NCc1ccccn1)C1CCC(CNS(=O)(=O)c2cccc3nsnc23)CC1 (centres undefined) | 0.68 |
| O=C(Nc1ccccc1O)c1ccc(NS(=O)(=O)c2cccc3cccnc23)cc1 | 27.4 |
| Cc1ccc(/C=C(\NC(=O)c2ccccc2)C(=O)NC(Cc2ccccc2)C(=O)O)cc1 (centres undefined) | -0.85 |
| Cc1ccc(O)c(CO)n1 | 1.36 |
| CC(=O)Nc1ccccc1/C=C/c1ccc2c(C)ccc(O)c2n1 | 77.9 |
| CN1CCCN(C(=O)c2ccc(Cl)cc2)CC1 | -25.6 |
| Cc1sc2nc(CSc3ccc([N+](=O)[O-])c(C(F)(F)F)c3)[nH]c(=O)c2c1C | -14.8 |
| CCCC1(CCC)NC(=O)N(CC(=O)N2CCN(C(=O)c3ccco3)CC2)C1=O | 0.73 |
| Cn1nc(-c2ccc(OCC(N)=O)cc2)c2ccccc2c1=O | 27.5 |
| CNC(=O)COc1ccc(-c2nn(C)c(=O)c3ccccc23)cc1 | -6.01 |
| CCN1CCN(c2nc(N)c([N+](=O)[O-])c(Nc3cccc(C)c3)n2)CC1 | 71.8 |
| CCOC(=O)CNC(=O)N1CCc2ccc(NC(=O)c3ccccc3OC)cc2C1 | 44.4 |
| CCN(C(=O)COC(=O)c1cccc(S(=O)(=O)N2CCOCC2)c1)C1CCS(=O)(=O)C1 (centres undefined) | -11 |
| O=c1cc(C(F)(F)F)[nH]c2ccccc12 | -4.11 |
| Cc1cccc2c(=O)cc(C(F)(F)F)[nH]c12 | 52.3 |
| O=C(O)CCCNS(=O)(=O)c1ccc(NCc2ccccc2)c(C(=O)O)c1 | -9.34 |
| Nc1ccc(C(=O)N2N=C(c3ccccc3)CC2(O)C(F)(F)F)cc1 (centres undefined) | 18.4 |
| O=C(c1ccccc1)N1N=C(c2ccccc2)CC1(O)C(F)(F)F (centres undefined) | 66.9 |
| CC1=NN(C(=O)c2ccccc2Cl)C(O)(c2cccnc2)C1 (centres undefined) | -11.1 |
| COC(=O)C1=NN(C(=O)c2ccc(C)cc2)C(O)(c2ccc(Cl)cc2)C1 (centres undefined) | 68.2 |

| SMILES | inhibition [%] |
| --- | --- |
| CCOC(=O)N1N=C(c2ccccc2)CC1(O)C(F)(F)F (centres undefined) | -6.72 |
| CC1=NN(C(=O)c2ccccc2Br)C(O)(c2cccnc2)C1 (centres undefined) | 1.25 |
| CC1=NN(C(=O)CCc2ccccc2)C(O)(c2ccncc2)C1 (centres undefined) | -17.3 |
| CCC1(O)CC(C(=O)OC)=NN1C(=O)c1ccccc1 (centres undefined) | 50.2 |
| CC(=O)Nc1sc(C)c(C)c1C(=O)OCC(=O)Nc1ccccc1 | 6.17 |
| CSc1ncccc1C(=O)OCc1ccc([N+](=O)[O-])cc1 | 39.8 |
| COc1ccc(C(=O)N/N=C2\CCc3ccccc32)cc1OC | -1.04 |
| Cc1cccc(NC(=O)C[n+]2ccccc2)c1 | 16.1 |
| Cc1c(NC(=O)COC(=O)c2cc(-c3ccc(-c4ccccc4)cc3)nc3ccccc23)c(=O)n(-c2ccccc2)n1C | -36 |
| NC(=O)c1nsc(C(=O)N(c2cccc(F)c2)C(C(=O)NCC2CCCO2)c2c[nH]c3ccccc23)c1N (centres undefined) | 29.5 |
| O=C(c1ccccc1)N1N=C(c2ccc(F)cc2)CC1(O)C(F)(F)F (centres undefined) | 67.9 |
| CC1=NN(C(=O)Cc2ccccc2)C(O)(c2cccnc2)C1 (centres undefined) | -2.18 |
| CC1=NN(C(=O)c2ccco2)C(O)(c2ccccc2)C1 (centres undefined) | 70.5 |
| O=C(c1ccco1)N1N=C(c2ccc(Cl)cc2)CC1(O)C(F)(F)F (centres undefined) | 58 |
| C=CCn1c(SCC(=O)Nc2ccccc2OC)nc2c([nH]c3ccccc32)c1=O | -4.69 |
| COc1ccccc1-c1nnc(SCc2nc3ccccc3[nH]2)n1C | 25.9 |
| O=C(Nc1cccc(F)c1)Nc1ccc2c(c1)C(=O)OC2 | -9.41 |
| Cc1cccc(C)c1OCC(=O)NCC1COc2ccccc2O1 (centres undefined) | -21 |
| CCN1CCN(c2ccc(NC(=O)c3ccco3)cc2Cl)CC1 | -16.6 |
| CCOC(=O)Cc1c(C)nc2c(C#N)c[nH]n2c1=O | -14.1 |
| CCOC(=O)Cc1c(C)nc2c(-c3ccccc3)c(C)[nH]n2c1=O | 23.1 |
| CCOC(=O)Cc1c(C)nc2c(-c3cccc(Br)c3)cnn2c1C | -10.5 |
| CCOC(=O)Cc1cc(=O)n2[nH]cc(-c3ccc(Cl)cc3)c2n1 | 81.6 |

| SMILES | inhibition [%] |
| --- | --- |
| CC1=CC(C)(C)Nc2ccc(OS(=O)(=O)c3ccc(C)cc3)cc21 | -0.67 |
| CN(C)S(=O)(=O)n1ccnc1 | -7.18 |
| c1cnc2nc(-c3ccc4c(c3)OCO4)cn2c1 | 14.6 |
| Oc1ccc(-c2nc3ncccn3c2Nc2ccc3c(c2)OCO3)cc1 | 0.55 |
| COCCn1c(SCC(=O)NC(=O)NC2CCCC2)nc2ccccc2c1=O | -3.24 |
| CN(C)CCCNC(=O)CC1C[C@H](C(=O)N2CCOCC2)[C@@]2(CCC3CCCC3)c3[nH]c4ccccc4c3CCN2C1=O (some centres undefined) | 48.7 |
| CC(C)(C)NCc1ccccc1OCc1cccs1 | 6.2 |
| C=CCOc1ccc(Br)cc1CNC(C)(C)C | 54.2 |
| CC(C)COc1ccc(Br)cc1CNC(C)(C)C | 72 |
| Cn1nnc(NCc2cc(Br)ccc2OCc2cccs2)n1 | 24.3 |
| CC1CCCCN1CCn1c(=S)[nH]c2cc3c(cc2c1=O)OCO3 (centres undefined) | 9.55 |
| Cc1c(/C=C2\NC(=O)NC2=O)c2ccccc2n1C | 16.4 |
| O=c1cc(O)n(Cc2ccc(F)cc2)c(=O)[nH]1 | -1.55 |
| CCOCCCNC(=O)C1CCC(CNS(=O)(=O)c2cccc3nsnc23)CC1 (centres undefined) | -10.5 |
| COc1ccc(C(=O)c2cc3cccc(OC)c3o2)cc1 | 70.7 |
| COc1cccc2cc(C(=O)c3ccccc3)oc12 | 77.7 |
| O=C(COc1ccccc1Cl)N1CCN(C(=O)c2ccco2)CC1 | 6.78 |
| CCOCCOC(=O)c1[nH]c2c(c1C)C(=O)CC(c1cccs1)C2 (centres undefined) | 5.49 |
| Cc1[nH]c2ccc(Br)cc2c(=O)c1CN1CCCCC1 | 6.69 |
| COC(=O)C(/C=N/OCc1ccc([N+](=O)[O-])cc1)NC(=O)c1ccccc1 (centres undefined) | 1.7 |
| O=C(O)CC(Cc1ccc(Cl)cc1)C(=O)Nc1ccc([N+](=O)[O-])cc1 (centres undefined) | 7.55 |
| O=C(CCNC(=O)c1ccc([N+](=O)[O-])cc1)Nc1ccc(F)cc1F | 69.1 |
| CO/N=C/CC(=O)Nc1ccc(F)cc1F | -1.66 |

| SMILES | inhibition [%] |
| --- | --- |
| O=C(C/C=N\OCc1ccc(Cl)cc1Cl)Nc1ccccc1 | 55.5 |
| O=C(Cc1ccc([N+](=O)[O-])cc1)Nc1ccc(Cl)cc1 | 12.6 |
| O=C(NCCCCc1ccccc1)C1CC(c2cccc(F)c2)=NO1 (centres undefined) | 9.38 |
| Nn1c(-c2ccccc2)nc2ccccc2c1=O | -12.5 |
| O=C(O)c1cnc(-c2ccccc2)nc1Sc1cccc(Cl)c1 | 53.3 |
| CCC(CC)NC(=O)COC(=O)c1cc(SC)ccc1Cl | 28.5 |
| CCOc1ccccc1N1CCN(CC(O)COC2CCCc3ccccc32)CC1 (centres undefined) | 59.7 |
| CN(C)C(=O)CSc1nnc([C@H](Cc2c[nH]c3ccccc23)NC(=O)OC(C)(C)C)o1 | -0.86 |
| CC(CCc1ccc(O)cc1)NC1c2ccccc2-c2ccccc21 (centres undefined) | 43.3 |
| CC(C)=N/N=C1\NC(=O)C(C)S1 (centres undefined) | 54 |
| O=C(CNC(=O)N1CC(=O)Nc2ccccc21)Nc1ccccc1F | -10.2 |
| N=C1S/C(=C\c2ccco2)C(=O)N1c1ccc2c(c1)OCO2 | 0.43 |
| COc1ccc(/C=C2\SC(=N)N(c3nccs3)C2=O)cc1OC | -5.11 |
| CN(C1CCCCC1)S(=O)(=O)c1cccc(C(=O)Nc2ccccn2)c1 | 25.5 |
| CCOP(=O)(Cc1cc(C(=O)CC)c(C)o1)OCC | -21.9 |
| O=[N+]([O-])c1cccnc1Sc1ccc(F)cc1 | 18.3 |
| O=c1ccnc(Sc2ncccc2[N+](=O)[O-])[nH]1 | 37.6 |
| Cc1ccc(Sc2ncccc2[N+](=O)[O-])cc1 | 23.3 |
| CC(C)(C)c1csc(Sc2ncccc2[N+](=O)[O-])n1 | 19.4 |
| CCn1c(=O)n(-c2ccc(Cl)cc2)c(=O)c2c3c(sc21)COC(C)(C)C3 | 5.56 |
| O=C(COC(=O)Cc1ccsc1)Nc1ccc(Cl)cc1F | 70.1 |
| CC(C)(C)OC(=O)CNC(=O)c1[nH]cnc1C(=O)NC1CCNCC1 | -8.53 |
| Cc1ccc(OCCCC(=O)NCc2ccco2)cc1 | 53.7 |

| SMILES | inhibition [%] |
| --- | --- |
| COc1ccc(OCCCC(=O)NCc2ccco2)cc1 | 56.7 |
| CC1CCN(C(=O)c2cc3c(=O)n4ccccc4nc3s2)CC1 | -10.7 |
| CCCCN(C)Cc1c(C)[nH]c2ccc(C)cc2c1=O | 3.45 |
| CC(CCc1ccccc1)NC(=O)c1ccc(F)cc1 (centres undefined) | 65.9 |
| CN(C)CCCN(C(=O)c1ccc(S(=O)(=O)N2CCCCC2)cc1)c1nc2cc3c(cc2s1)OCO3 | 20.6 |
| CC(C)c1ccc(/C=N/NC(=O)c2c(Cl)cnn2C)cc1 | -10.4 |
| CSCCOC(=O)COc1ccc(/C=N/NC(=O)c2nn(C)cc2Cl)cc1 | 75.7 |
| COc1cc(CN2CCN(Cc3ccc(SC)cc3)CC2)cc(OC)c1O | -26.9 |
| N/C(=N\N=C\c1cccs1)SC1CC(=O)N(c2cccc([N+](=O)[O-])c2)C1=O (centres undefined) | -1.1 |
| COc1ccc(N(CN2C(=O)c3ccccc3C2=O)C(=O)C(C)C)cc1 | 2.08 |
| Cc1ccc(C(=O)Nc2ncc(Cc3ccc(F)cc3)s2)o1 | 13.4 |
| O=C(Nc1ncc(Cc2ccccc2Cl)s1)c1ccc([N+](=O)[O-])cc1 | -27.1 |
| CC(=O)Nc1ncc(Cc2cccc(Cl)c2)s1 | 36.5 |
| CC(C)C(=O)Nc1ncc(Cc2ccc(Cl)cc2)s1 | 32.4 |
| O=C(Nc1ncc(Cc2ccccc2)s1)C1COc2ccccc2O1 (centres undefined) | 64 |
| Cc1ccc(C(=O)Nc2ncc(Cc3ccccc3)s2)o1 | 32.2 |
| CC(C)C(=O)Nc1ncc(Cc2ccccc2Cl)s1 | 4.24 |
| Cc1ccc(Cc2cnc(NC(=O)c3ccco3)s2)cc1 | 79 |
| O=C(CSc1oc(-c2ccc(F)cc2)nc1S(=O)(=O)c1ccccc1)NCC1CCCO1 (centres undefined) | -4.84 |
| CCc1cc(CNC(=O)c2ccc(OC3CCN(CCc4ccccc4)CC3)cc2)on1 | 4.71 |
| CN(CC(=O)Nc1cccc(F)c1)C(=O)c1ccccc1Cc1ccccc1 | -4.13 |
| O=C(NCc1ccco1)c1cccc(S(=O)(=O)N2CCCCC2)c1 | 16.4 |
